Assay outcomes from PubChem.
Only some compounds are listed: those with a hit (about 14% of all), similar ones and a draw of the others.
LmPK inh – qHTS Assay for Inhibitors of Leishmania Mexicana Pyruvate Kinase (LmPK) | purified LmPK, Kinase-Glo ATP luminescence, 1 h | Potency, µM (titrated, usually from 57.5 µM), for the others: at the top dose activity change, negative = inhibition, actives largely listed as inhibitors | 0.37% of 290,000 active; further: potency means the concentration at half of the fitted maximal effect; on the % scale 0 is the no-effect control and ±100 the full control effect
Target sequence (Q27686 whole entry, looked up): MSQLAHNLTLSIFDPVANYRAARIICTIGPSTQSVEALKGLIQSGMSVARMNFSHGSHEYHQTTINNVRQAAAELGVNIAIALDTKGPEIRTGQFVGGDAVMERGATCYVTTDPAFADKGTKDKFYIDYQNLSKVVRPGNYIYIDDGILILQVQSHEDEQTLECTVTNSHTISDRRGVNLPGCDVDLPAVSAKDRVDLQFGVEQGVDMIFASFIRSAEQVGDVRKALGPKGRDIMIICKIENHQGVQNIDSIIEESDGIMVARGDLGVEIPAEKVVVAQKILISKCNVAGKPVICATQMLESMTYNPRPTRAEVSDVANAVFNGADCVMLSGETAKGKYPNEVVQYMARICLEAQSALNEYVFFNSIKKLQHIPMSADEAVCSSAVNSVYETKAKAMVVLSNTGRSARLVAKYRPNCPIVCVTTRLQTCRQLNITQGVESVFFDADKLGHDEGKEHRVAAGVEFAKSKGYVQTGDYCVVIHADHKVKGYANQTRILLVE
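Screened at intermediate enzyme activity to detect both inhibitors and activators: LmPK at 0.1 nM, with a 0.5 nM enzyme column as activation reference. PEP 0.5 mM, ADP 0.1 mM; ATP detected by luminescence after 1 h.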
NS1 function inh – qHTS Assay for Inhibitors of Influenza NS1 Protein Function | Potency, µM (series often up to 46.1 µM), inactives show at the top dose activity, positive = more growth | 0.4% of 270,000 active | AID 2326, 2010; calls by dose curve; further: potency means the concentration at half of the fitted maximal effect; actives are rising curves; nearly all actives have a fitted effect of over 50% in size
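S. cerevisiae expressing influenza A NS1, grown in glucose, washed, then diluted 1:100 into pH 6.0 -URA galactose medium with 23 nl compound. Growth recovery read as OD600; NS1-free strain serves as control.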
CHX counter – Cycloheximide Counterscreen for Small Molecule Inhibitors of Shiga Toxin | max response, % | 12% of 300,000 active | cell reporter, cycloheximide protein synthesis inhibition counterscreen; in the data active means max response mostly above about 13%, no sharp cut-off; inactive means mostly below about 14%; further: read at 38.3 µM for the half of the compounds with a filed dose; 0% is about no effect
Giardia FBPA inh – qHTS Assay for Inhibitors of Fructose-1,6-bisphosphate Aldolase from Giardia Lamblia. purified Giardia FBPA. 0.71% of 290,000 active. Potency, µM (highest dose often 59.6 µM), for inactives: top-dose activity, negative = inhibition, most hits filed as inhibitors. A8B2U2; further: potency means the concentration at half of the fitted maximal effect; on the % scale 0 is the no-effect control and ±100 the full control effect; nearly all actives have a fitted effect of over 55% in size
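Giardia FBPA (40 nM reagent) was preincubated 10 min at RT with compound (up to 57.5 uM final), then substrate plus GAPDH/TPI/NAD/arsenate coupling system with diaphorase/resazurin was added; resorufin fluorescence (525/598 nm) was read after 20 min.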
Shiga toxin inh – A qHTS for Small Molecule Inhibitors of Shiga Toxin; Vero cells, Shiga toxin protein synthesis inhibition reporter; inhibition, % at 38.7 µM; 9.2% of 290,000 active; AID 2315, 2010; in the data active means inhibition mostly above about 28%, no sharp cut-off; inactive means mostly below about 43%; further: 0% is about no effect
* marks the source's active call; other numbers are inactive results; ? = inconclusive; · = not tested or not shown; [ ] = another dose, or the depositor's remark. Unless noted, the call rests on the fitted dose curve; in most records, active means well fitted curve in the direction sought with a large enough effect; inconclusive means small, poorly fitted or top-dose-only effect, or another doubt; inactive means no such curve, though single readings can be large; an effect the other way counts as inactive or inconclusive.

SMILES	LmPK inh	NS1 function inh	CHX counter	Giardia FBPA inh	Shiga toxin inh
COc1cc(C(c2c(C)[nH][nH]c2=O)c2c(C)[nH][nH]c2=O)ccc1OC(=O)c1cccc([N+](=O)[O-])c1	4%	?	-1	0%	-12
Cc1[nH]n(-c2ccccc2)c(=O)c1N=Nc1ccccc1O	6%	-3%	1	-8%	-2
COc1ccc(CCNC(=O)CC2Nc3cc(C)c(C)cc3NC2=O)cc1OC (stereo unspecified)	1%	?	-4	-18%	-9
CO/C([O-])=N/c1c[n+](-c2ccc(C)cc2)no1	0%	0%	22*	0%	43*
COc1ccc(/C=C(\NC(=O)c2ccc(OC)cc2)C(=O)Nc2ccc(C(=O)O)cc2)cc1	-7%	1%	1	2%	1
COc1ccc(Nc2nc(-c3sc(NC(C)=O)nc3C)cs2)cc1	3%	16%	-1	-20%	1
Cc1cccc(-c2noc(Cc3ccccc3)n2)c1	-10%	-12%	56*	-9%	100*
CC(C(=O)NC1CCCCC1)N(Cc1ccccc1)C(=O)c1snc(C(N)=O)c1N (stereo unspecified)	0%	6%	-2	17%	-5
Cc1ccc(C(=O)Nc2ccc3c(c2)OCO3)cc1S(=O)(=O)N1CCCC1	3%	-34%	46*	-4%	45*
OC(COc1ccc(-c2ccccc2)cc1)CN1CCOCC1 (stereo unspecified)	-1%	·	22*	3%	28
O=C(CCNC(=O)N1CC(=O)Nc2ccccc21)Nc1ccc(F)c(Cl)c1	3%	5%	1	·	-4
NC(C(=O)O)C(c1ccccc1)C(F)F (stereo unspecified)	-12%	1%	4	?	14
CCCC(=O)Nc1ccc(C(=O)NN=C(C2CC2)C2CC2)cc1	-3%	17%	-1	1%	3
Nc1ccc(S(=O)(=O)NC2(C(F)(F)F)NC(=O)N(c3ccc(F)cc3)C2=O)cc1 (stereo unspecified)	-4%	1%	-2	·	-10
CC(CCCC(C)(C)O)NC(=O)c1ccc2oc(CCc3ccccc3)nc2c1 (stereo unspecified)	3%	-11%	14*	1%	9
COc1cc2c(cc1OC)C(C(=O)NC(C)c1ccccc1)CC(=O)N2 (stereo unspecified)	-1%	1%	12	4%	-6
COC(=O)C/C=C\[C@@H](C)[C@@H](/C=N\O[C@@H]1O[C@H](COC(C)=O)[C@H](OC(C)=O)[C@H](OC(C)=O)[C@H]1OC(C)=O)OC	·	·	·	1%[12.9 µM]	·
COc1cc(-c2ccccc2)nc2ccccc12	0%	-12%	4	-5%	20
Cc1ccc(CNS(=O)(=O)c2ccc(CN3C(=O)c4cccnc4C3=O)cc2)o1	8%	-2%	-1	·	-3
Cc1cc(OCC(=O)O/N=C(\N)Cc2cccs2)ccc1Br	0%	-13%	7	1%	18
C=CCn1c(NCc2ccccc2OC)nc2ccccc21	-5%	-8%	18*	11%	32
CCN(Cc1ccccc1)S(=O)(=O)c1cn(C)cn1	4%	14%	-5	·	-3
COc1cc(C=C(c2nc3ccccc3s2)c2nc3ccccc3s2)ccc1O	0%	10%	23*	-3%	10
O=C(O)c1ccc(Oc2ccc(C(F)(F)F)cn2)cc1	-1%	·	15*	17%	16
COc1ccc(C(=O)Nc2nnc(Cc3ccc(OC)c(OC)c3)s2)c(OC)c1	7%	-8%	13*	-9%	57
SMILES	LmPK inh	NS1 function inh	CHX counter	Giardia FBPA inh	Shiga toxin inh
Cc1ccc(-c2noc(CN3C(C)CCCC3C)n2)cc1 (stereo unspecified)	2%	-8%	22*	-4%	-1
CC(C)(C)c1ccc(C(=O)Nc2ccccc2Cl)cc1	7%	·	19	-10%	50*
C=C1CCO[C@@]2([C@H](O)[C@@](C)(O)CO)NC(=O)[C@]1(O)NC2=O	·	-1%	·	·	·
CCOC(=O)N/N=C1/C[C@@H](O)[C@@H](O)[C@@H]2[C@@H]3C(=O)N([C@@H](C)c4ccccc4)C(=O)[C@H]3CC[C@H]12	·	·	·	0%[12.9 µM]	·
COc1ccc(Nc2oc(COc3cccc(C)c3)nc2C#N)cc1	6%	4%	60*	-12%	76*
CCCc1nnc(NC(=O)C2CCCO2)s1 (stereo unspecified)	-2%	2%	25*	3%	52
COc1cccc(C2=CC(c3cccc(OC)c3OC)n3nnnc3N2)c1 (stereo unspecified)	0%	-33%	30*	-5%	41*
Cc1cccc(NC(=S)NCCc2c[nH]c3ccccc23)c1	6%	-25%	1	-20%	-1
COc1ccc(/C=C/C(=O)c2cc(Cl)cc(Cl)c2O)c(OC)c1	0%	1%	-2	-3%	-5
O=C(Nc1nnc(CCc2ccccc2)s1)c1cccs1	-5%	-13%	6	0%	10
O=C(CCN1CCOCC1)NNC(=O)Nc1cccc([N+](=O)[O-])c1	-3%	3%	-4	14%	-5
O=C(COC(=O)c1ccc(N2CCCC2=O)cc1)c1ccccc1	5%	6%	31*	-5%	83*
CC1CN(C(=O)/C=C/c2ccc(SC(F)F)cc2)CC(C)O1 (stereo unspecified)	-2%	-3%	7	-4%	1
O=C(Nc1cccc(-c2csc(Nc3ccc(Cl)cc3)n2)c1)c1cc([N+](=O)[O-])cc(C(F)(F)F)c1	-3%	12%	4	3%	4
CSc1nnc2c(n1)OC1(Nc3ccccc3-2)C(=O)Nc2ccccc21 (stereo unspecified)	2%	·	-3	-12%	3
CCOc1ccc2nc(NC(=O)CSc3ccccc3)sc2c1	5%	2%	18*	-3%	69
Cc1ccc(C(=O)NNC(=O)/C=C\C(=O)O)cc1	-2%	-3%	42*	-9%	70*
CCc1ccc(NC(=O)c2cnn(-c3ccccc3)c2C2CCNCC2)cc1	1%[11.5 µM]	·	2	-16%	-16
COc1ccc(C(=O)Nc2ccc(NC(=O)c3cnccn3)cn2)cc1	-1%	0%	1	-5%	10
Nc1c(-c2ccsc2)cnc2ncnn12	3%	·	11	-2%	2
CC(C)Oc1ccc(CSc2ncn[nH]2)cc1	-2%	-4%	32*	-4%	51*
Cc1cccc2c1OCC/C2=N\NC(=O)COc1ccccc1	0%	1%	60*	3%	133*
N/C(=N\NC(=O)c1cccc(F)c1)c1cc2ccccc2oc1=O	-1%	4%	26*	-13%	34*
O=C(O)c1cccc(NC(=O)c2cc(NC(=O)c3ccccc3)cc(NC(=O)c3ccccc3)c2)c1	-1%	30%	-5	6%	-11
CC1=CC2=NC(=O)/C(=C\c3cc(C)n(-c4ccccc4F)c3C)C(=N)N2O1	-4%	-4%	29*	-3%	59*
COc1cc(-c2nnn(CC(=O)NC3CCS(=O)(=O)C3)n2)ccc1OCc1ccccc1 (stereo unspecified)	5%	-3%	17*	5%	44*
COc1cccc(NC(=O)c2cnsn2)c1	?	-10%	44*	-6%	140*
CCOC(=O)CN1CC23C=CC(O2)C(C(=O)Nc2cc(OC)ccc2OC)C3C1=O (stereo unspecified)	-2%	8%	6	-7%	14
Cc1cc(N2CCOCC2)nc2ccc(NC(=O)CCC(=O)N3CCN(c4ccccc4F)CC3)cc12	1%	-33%	22*	13%	29
